Among all 69,000 compounds or so, about 8,600 (12%) showed an effect of 50% or more. Shown is part of a subset that was picked to be rich in strong results.
Each compound was assayed on Plasmodium berghei (assay: Screen against P. berghei liver stage (PbLuc), transformed with Luciferase, at 10uM). Conditions: tested at 10 uM.
Type: functional, HepG2
With `CN1CC(C(=O)NCCc2ccc(F)c(Br)c2)CC1=O` (stereo not given) the INHIBITION was -50.6%.
`CCOCC(=O)N1CCC(c2nccn2C)CC1` was tested, and the INHIBITION was 11.8%.
In the case of `CN1CC2(CCN(C(=O)CCCOCc3ccccc3)C2)OC1=O` (stereo not given), the INHIBITION is reported as 12.4%.
`c1cnn(CC2CN(c3ncnc4ccsc34)CCO2)c1` (stereo not given) was tested, and the INHIBITION was 62.4%.
`CCC(=O)NC1CCCN(Cc2ccc(NC(C)=O)cc2)C1` (stereo not given) gave an INHIBITION of 27.6%.
In the case of `O=C(c1ncncc1Cl)N1CCN(c2ccc(Cl)cc2)CC1`, the INHIBITION is reported as 44%.
For `CCCN1CCCN(S(=O)(=O)c2cnc3onc(C)c3c2)CC1`, the INHIBITION was 56.7%.
`Cc1nc(CC2CCCN(Cc3nc4ccccc4c(=O)[nH]3)C2)no1` (stereo not given) was tested, and the INHIBITION was 45.2%.
Compound `Cc1nn(C)c(C)c1C1CCCN1CC(=O)NCc1ccccn1` (stereo not given) has an INHIBITION of 26.5%.
Compound `O=C(CC1CCN(CCc2ccccc2)CC1)NC1CCOCC1` has an INHIBITION of 25.8%.
For `CC(Sc1nncn1C)C(=O)NCCCOc1ccc(F)cc1` (stereo not given), the INHIBITION was 51.7%.
`CC(=O)N1CCN(CCNS(=O)(=O)c2cc(F)cc(F)c2)CC1` was tested, and the INHIBITION was 26.4%.
Compound `NS(=O)(=O)CCCC(=O)N1CCC2(CC1)c1ccccc1CC2O` (stereo not given) has an INHIBITION of -38.8%.
Work on `Cn1cc(CCNCC2CNc3ccnn3C2)cn1` (stereo not given) yielded an INHIBITION of 71.4%.
Work on `Cc1cccc(NC(C)C(=O)Nc2nccs2)c1` (stereo not given) yielded an INHIBITION of 79.8%.
In the case of `CN(C(=O)c1ccncc1)c1nnc(C2CCOC2)s1` (stereo not given), the INHIBITION is reported as 1.25%.
With `Cc1noc(C)c1CN1CCO[C@H]2CN(Cc3cncn3C)C[C@H]21` the INHIBITION was 18.5%.
In the case of `Cc1ccc(CN(C)C(=O)CCn2c(=O)n(C)c3ccccc32)o1`, the INHIBITION is reported as 49.7%.
For `COc1ccc(C(=O)N2CCCCC2c2ccccn2)c(OC)n1` (stereo not given), the INHIBITION was 53.2%.
Work on `Cc1ccc(CNC(=O)c2nc3c(o2)CN(C(=O)c2cccnc2)C3)o1` yielded an INHIBITION of -21.1%.
`Cc1cc(S(=O)(=O)N(CCO)C2CC2)ccc1F` gave an INHIBITION of 26.1%.
`O=c1ccc2c([nH]1)CCC(NCc1ccc(F)cc1)C2` (stereo not given) showed an INHIBITION of 45.1%.
`CN1CCn2c(-c3ccccc3)cnc2C12CCN(CC1CC1)CC2` gave an INHIBITION of 29.8%.
Compound `O=C(NCCc1c[nH]cn1)c1ccccc1C1CCNC1` (stereo not given) has an INHIBITION of 24.4%.
`Cc1cc(-c2cc(C3CCOC3)c(C#N)c(N)n2)ccc1Cl` (stereo not given) showed an INHIBITION of 23.9%.
With `CCN(CCNC(=O)c1ccccc1OCCOC)C1CC1` the INHIBITION was 58.8%.
Compound `COc1ccc(-c2cccc(CC3(C(=O)O)CCOCC3)c2)cc1` has an INHIBITION of 29.2%.
`CCc1nnc(CN2CCc3ccc(S(N)(=O)=O)cc32)o1` was tested, and the INHIBITION was 18%.
With `CN1CCC(NC(=O)Nc2cnn(-c3ccccc3Cl)c2)C1=O` (stereo not given) the INHIBITION was 37.7%.
In the case of `OCc1cn(CC2CCN(C3CCSC3)CC2)nn1` (stereo not given), the INHIBITION is reported as -14.1%.
With `CC1(C)Cc2nc(C(C)(C)C)ncc2C(NC(=O)C2(N)CC2)C1` (stereo not given) the INHIBITION was -10.9%.
With `CN(C)CCOc1cccc(CN2CCCC3(C2)CN(C)C(=O)O3)c1` (stereo not given) the INHIBITION was 20.9%.
`Cc1csc(N2CCN(CC(=O)Nc3nncs3)CC2C)n1` (stereo not given) showed an INHIBITION of 40.9%.
In the case of `CN1CC=C(c2noc(CCC(=O)N3CCCC3)n2)CC1`, the INHIBITION is reported as 41.6%.
`COc1ccc(CC(=O)N2CCCC(Cn3cc(CN)nn3)C2)cc1` (stereo not given) was tested, and the INHIBITION was 12.7%.
With `Cc1cccc(C(=O)N2CCCN(CCCSCC#N)CC2)c1` the INHIBITION was 59.2%.
`CCCn1ncc(CN2C[C@@H]3CCCN3C[C@H]2Cc2ccccc2)c1C` gave an INHIBITION of 57.5%.
For `CN(C)CC1CN(Cc2ccsc2)Cc2nccn2C1` (stereo not given), the INHIBITION was 31.8%.
`O=C(NCc1nncn1C1CCCCC1)C1CNCCO1` (stereo not given) showed an INHIBITION of 33.4%.
With `Cc1cccc(Nc2nccnc2C2CCCN2CC(=O)N(C)C)n1` (stereo not given) the INHIBITION was 46.1%.
`Cn1cc(N)c(-c2nnc3n2CCCC3)n1` was tested, and the INHIBITION was 42.6%.
`CC(C)C[C@H](N)COc1cccc(F)c1Oc1ccccc1` showed an INHIBITION of 48%.
With `COCC(=O)Nc1ccccc1Sc1c(C)n[nH]c1C` the INHIBITION was 60%.
Work on `COCC1CN(Cc2ccc3c(c2)OCO3)Cc2ncn(C)c21` (stereo not given) yielded an INHIBITION of 38.2%.
For `Cc1nc(C2CCCN(C(=O)COCc3ccccc3)C2)no1` (stereo not given), the INHIBITION was 21.5%.
Compound `O=C(c1cc(C2CC2)[nH]n1)N1CCN(Cc2ccsc2)CC1` has an INHIBITION of 36.4%.
`COC(=O)c1ccc(N(C(=O)c2cccnc2C)C(C)C)c(C)c1` gave an INHIBITION of -4.63%.
`CC(=O)Nc1nc(C(=O)NCc2ccc(N3CCCCCC3)nc2)cs1` showed an INHIBITION of 67.2%.
Compound `Cc1ccoc1C(=O)N1CCO[C@H]2[C@H](OCC3CCOCC3)CC[C@@H]21` has an INHIBITION of -0.182%.
Work on `Cc1cnc(N2CCC3(CC2)CCN(c2cncnc2)C3=O)nc1` yielded an INHIBITION of 40.8%.
`Cc1cc(Oc2ccccc2F)nc(C2CCCCN2)n1` (stereo not given) was tested, and the INHIBITION was 10.9%.
In the case of `Cc1ccc(CN2C(=O)CCC2C(=O)Nc2cnn(C)c2)o1` (stereo not given), the INHIBITION is reported as 36.7%.
`CCN(c1ccc(C(=O)N2CCCCCC2)cc1)S(=O)(=O)CC` showed an INHIBITION of 3.77%.
In the case of `COc1ncccc1CNCc1c(C(C)C)nn(C)c1Cl`, the INHIBITION is reported as 21.7%.
Compound `Cc1cnn(CCNCC(=O)N(C)C(C)c2ccccc2)c1` (stereo not given) has an INHIBITION of 19.7%.
Work on `Cc1cccc(C(C(=O)NC(C)(C)CN2CCCC2)N(C)C)c1` (stereo not given) yielded an INHIBITION of -13.2%.
For `COCc1nn(CC2CC2)c2c1CN(Cc1ccco1)CC2`, the INHIBITION was 26%.
`CS(=O)(=O)N1C[C@H]2CC[C@@H](C1)N(CCC(=O)NCc1ccco1)C2` gave an INHIBITION of 13.2%.
In the case of `CCc1csc(C2CCCN(C(=O)c3cc(Cl)c[nH]3)C2)n1` (stereo not given), the INHIBITION is reported as 11.9%.
`COCCn1ccnc1C1CCCN(c2ncnc3c2CCC3)C1` (stereo not given) was tested, and the INHIBITION was 57.5%.
With `Cc1cnn(CC2CN(c3nc4ccccc4o3)CCO2)c1` (stereo not given) the INHIBITION was 44.1%.
Work on `O=C(O)c1ccc(=O)n(CC(c2ccc(F)cc2)N2CCCCCC2)c1` (stereo not given) yielded an INHIBITION of 14.65%.
`COc1ccc(CN2CCn3cc(CN4CCN(C)CC4)nc3C2)cc1` gave an INHIBITION of 40.4%.
`COCCN1CCO[C@H]2[C@H](OCc3cccc(C)n3)CC[C@@H]21` was tested, and the INHIBITION was -8.25%.
With `Cc1noc(CNC(=O)CN(C)c2nc3c(F)cccc3s2)n1` the INHIBITION was 47%.
With `COc1cc(C(=O)N2CC3(CCNCC3)c3cc(Cl)ccc32)ccn1` the INHIBITION was -17.1%.
For `O=C(O)[C@@H]1CCN(C(=O)c2ccccn2)[C@@H]1c1ccc(F)cc1`, the INHIBITION was -8.58%.
For `O=C(NCCCO)C1(N2CCCCC2)Cc2ccccc2C1`, the INHIBITION was 0.818%.
`CCn1ccnc1CN1CCCC(CO)(CCCc2ccccc2)C1` (stereo not given) gave an INHIBITION of 3.68%.
`CS(=O)(=O)N1CCN(C(=O)C2CSCCC(=O)N2)CC1` (stereo not given) was tested, and the INHIBITION was 60%.
In the case of `CC(C)c1noc(CCNC(=O)NCC2Cc3ccccc3O2)n1` (stereo not given), the INHIBITION is reported as -34.8%.
In the case of `Cc1cc(NC(=O)C(C)C)n(-c2nc(C)c(C)c(=O)[nH]2)n1`, the INHIBITION is reported as 93.2%.
With `CCn1ccnc1CN1CCN(c2ncnc3ccccc23)CC1` the INHIBITION was -66.4%.
With `Cc1cnn(CC2CCCN2Cc2coc(-c3ccc(F)cc3)n2)c1` (stereo not given) the INHIBITION was 69.7%.
Work on `COc1ccc(OC)c(C(=O)N(C)Cc2nnc3ccccn23)c1` yielded an INHIBITION of -35.7%.
For `Cc1nnnn1-c1cc(NCc2cc(C#N)ccc2F)ccc1F`, the INHIBITION was 32.3%.
`Cc1cc(C)nc(N2CCC(C(=O)O)(n3ccc(C(C)(C)C)n3)CC2)n1` was tested, and the INHIBITION was 25.4%.
`O=C(c1ccccc1)C1CCN(c2cncc(-n3cccn3)n2)CC1` showed an INHIBITION of 74.8%.
With `CS(=O)(=O)c1ccc(NCc2ccccc2)cn1` the INHIBITION was 27.3%.
Compound `CC(CC1CC1)NCCCN1CCCN(C)CC1` (stereo not given) has an INHIBITION of -7.94%.
With `CC(C)CCS(=O)(=O)N1CCCC(c2nncn2C(C)C)C1` (stereo not given) the INHIBITION was 44.9%.
In the case of `CC(C)N(C)S(=O)(=O)N(C)Cc1ccc2c(c1)OCO2`, the INHIBITION is reported as 54.3%.
In the case of `COc1ccc(CCC2CCCN(CC(=O)O)C2)cc1` (stereo not given), the INHIBITION is reported as 23.9%.
For `CCO[C@H]1C[C@@H](O)C12CCN(S(=O)(=O)c1ccccc1OC)CC2`, the INHIBITION was 46.4%.
`O=C(CCCN1CCCCC1)N1CCC(c2nnc[nH]2)CC1` showed an INHIBITION of -7.53%.
Work on `Cc1cnn(CCNCC(=O)Nc2ccc(Br)cn2)c1` yielded an INHIBITION of -37.7%.
Work on `O=C(c1csc(-c2ncccn2)n1)N1CCCC1Cn1cccn1` (stereo not given) yielded an INHIBITION of 41.5%.
`CCS(=O)(=O)N1CCCCC1c1nc(C)no1` (stereo not given) gave an INHIBITION of 20.1%.
`Cc1cnc(C)c(-c2cccc(-c3ccn(CCN4CCCC4)n3)c2)n1` was tested, and the INHIBITION was 55.6%.
With `Cn1ncnc1-c1ccnc(NCCCc2ccncc2)n1` the INHIBITION was 94.3%.
Work on `CC(C)(C)C1SCC(=O)Nc2c1c(O)nn2C1CCCCC1` (stereo not given) yielded an INHIBITION of 37.4%.
With `Cc1cncc(C(=O)N2C[C@@H](C(=O)O)[C@H](C(C)C)C2)c1` the INHIBITION was 72.2%.
In the case of `CCCNCc1ccc(-c2cc(N)nc3[nH]ccc23)cc1`, the INHIBITION is reported as 19.7%.
For `N#CCCN(CCC#N)C(=O)c1ccc(OCC2CC2)cc1`, the INHIBITION was -77.9%.
In the case of `CN(C)C(C(=O)NC1(CO)CCCC1)c1ccc(F)cc1` (stereo not given), the INHIBITION is reported as 31.3%.
`CC(CNC(=O)Nc1ccc(C#N)cc1)N1CCc2ccccc21` (stereo not given) gave an INHIBITION of 40.1%.
Work on `CC(=O)N1CCC2(CC1)CN(C)C(=O)C[C@H]2C(F)(F)F` yielded an INHIBITION of 2.79%.
`CO[C@@H]1CCN(c2ncc(F)cn2)[C@@H]2CN(Cc3cccnc3)C[C@@H]21` was tested, and the INHIBITION was 31.4%.
`Cc1nc(C)n(CC2CCCN(Cc3nnc(C4CC4)o3)C2)n1` (stereo not given) gave an INHIBITION of 2.05%.
With `CC1c2ncc(CNC(=O)C3CC3)n2CCN1Cc1nccs1` (stereo not given) the INHIBITION was -4.32%.
With `COc1cccc(-c2cc(C(=O)N3N=C(C)CC3(O)C(F)(F)F)[nH]n2)c1` (stereo not given) the INHIBITION was 38.3%.
For `Cc1ccc(-c2ccc(C3CNCCO3)nc2)cc1` (stereo not given), the INHIBITION was 91.6%.
Work on `Cc1nn(C)c(N(C)C)c1CNCc1cccc(Br)c1` yielded an INHIBITION of -22.1%.
Work on `CCOC(=O)C1(CCOC)CCN(Cc2nccn2CC)CC1` yielded an INHIBITION of 28.7%.
With `O=C(c1ncncc1Cl)N1CCC2(CCCC2)CC1` the INHIBITION was 43.1%.

— ChEMBL document CHEMBL4513216, “Probing the Open Global Health Chemical Diversity Library for Multistage-Active Starting Points for Next-Generation Antimalarials” (ACS Infect Dis, 2020)
